An excerpt weighted towards active compounds, which were near 19% of everything screened.
HT1080 IDH1KD tx: HT-1080 IDH1 knockdown cell toxicity (counter line); HT-1080 IDH1 knockdown viability, ATP luminescence, 48 h; Potency, µM (doses to about 46.1 µM), most hits filed as cytotoxic; actives 2% (n = 360,000); AID 686971
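Assay cells: HT-1080 with IDH1 knockdown, 750 per well, RPMI/5% FBS. Exposure: 48 h at 37 °C following 2 h pre-incubation. Read: CellTiter-Glo luminescence; fitted concentration-response, curve class assigned.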
HT1080NT lethal: kills 2HG-producing HT-1080-NT fibrosarcoma cells; Potency, µM (top dose mostly 46.1 µM), usual class: cytotoxic; HT-1080-NT fibrosarcoma viability, CellTiter-Glo ATP luminescence, 48 h; actives 1.6% (n = 360,000);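 note: NT is the 2HG producing partner of a matched IDH1 knockdown line; nearly all actives have a fitted effect of over 55% in size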
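HT-1080-NT fibrosarcoma cells (2HG-overproducing), 750 cells/well in RPMI with 5% FBS, dosed after 2 h and incubated 48 h at 37C. CellTiter-Glo luminescence normalized to DMSO and no-cell wells; concentration-response curves fitted and classed.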
TDP1 cell noCPT: qHTS for Inhibitors of human tyrosyl-DNA phosphodiesterase 1 (TDP1): qHTS in cells in absence of CPT; DT40 Tdp1-/- hTDP1 cells, no CPT, ATP luminescence, 48 h; Potency, µM (highest dose often 46.2 µM), usual class: inhibitors; actives 15% (n = 420,000); note: nearly all actives have a fitted effect of over 55% in size
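Stably hTDP1-transfected Tdp1-null chicken DT40 cells were treated with library compounds minus camptothecin and grown for at least 48 hr at 37 °C, after which cellular ATP was quantified by luminescence.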
TDP1 cell CPT: growth inhibition of DT40 Tdp1-/-;hTDP1 cells with camptothecin (screen for TDP1 inhibitors); Potency, µM (titrated, usually from 46.2 µM), actives largely listed as inhibitors; actives 12% (n = 420,000); AID 686979; chicken DT40 Tdp1-/-;hTDP1 cells + 20 nM CPT, ATP luminescence, 48 h; note: nearly all actives have a fitted effect of over 55% in size
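Chicken DT40 Tdp1-/- cells stably complemented with human TDP1 were seeded at 400 cells/well in medium containing 20 nM camptothecin, exposed to pin-transferred compounds, and grown at 37 °C for at least 48 hr. Viability was read as ATP luminescence.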
IL1B secr inh: inhibitors of inflammasome signaling (IL-1 beta secretion); AID 743279; actives 4.7% (n = 360,000); activity change, % at 57.5 µM; THP-1 LPS/ATP IL-1B secretion, AlphaLISA, 16 h; active compounds read low; in the data active = activity change below about -50%; inconclusive = mostly about -30% to -49%
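Secreted IL-1B measured by AlphaLISA bead assay after 16 h compound exposure of THP-1 cells; compounds (final up to 57.5 uM) added 1 h before LPS (250 ng/mL) and ATP (1.25 mM) stimulation; lower signal means less secretion.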
Numbers stand for hits; n = inactive; u = inconclusive; x = no result given; [ ] = remark or other dose. Unless noted, calls come from the whole dose curve; as a rule, active = well fitted curve in the direction sought with a large enough effect; inconclusive = small, poorly fitted or top-dose-only effect, or another doubt; inactive = no such curve, though single readings can be large; an effect the other way counts as inactive or inconclusive.

SMILES	HT1080 IDH1KD tx	HT1080NT lethal	TDP1 cell noCPT	TDP1 cell CPT	IL1B secr inh
CC[N+](CC)(CC)CCOc1ccc(/C=C\c2ccccc2)cc1	x	x	2.1µM	2.7µM	x
Cc1ccc2[nH]c3c(N4CCc5ccccc5C4)ncnc3c2c1	n	21µM	3.7µM	2.9µM	-83
C=C1C(=O)OC2C=C(CO)CCC=C(CO)CC(OC(=O)C(C)C)C12 (stereo unspecified)	13µM	n	2.91µM	2.91µM	-100.9
Cc1nc(SCC2(C)CC2(Cl)Cl)n[nH]1 (stereo unspecified)	n	n	n	n	n
C=CS(=O)(=O)O	x	x	n	n	x
O=C(COc1ccc(F)cc1)Nc1cc(S(=O)(=O)N2CCCCC2)ccc1N1CCCCC1	n	n	18µM	13µM	n
CCc1ccc(NC(=O)Cn2c(=O)c3cccn3c3ccccc32)cc1	u	u	4.1µM	16µM	n
CCN1CCN(C(=O)c2ccccc2Nc2ccc(SC(F)F)cc2)CC1	n	n	n	n	u
O=C(CN1CC(=O)Oc2ccccc21)OCC(=O)c1ccc(Br)cc1	n	n	u	21µM	n
COc1ccc(Cn2cc(C(=O)c3ccc(Cl)cc3)c(=O)c3cc4c(cc32)OCO4)cc1	x	x	23.1µM	u	x
COc1ccc(S(=O)(=O)N2CCCC(C(=O)Nc3ccc4c(c3)OCCO4)C2)cc1 (stereo unspecified)	n	n	u	20.6µM	u
CCn1nc(C)c(CN2CCC3(CCC(CNC(=O)c4ccccc4)O3)CC2)c1C (stereo unspecified)	x	x	n	n	x
CCOC(=O)c1c(C)[nH]c(C)c1S(=O)(=O)NC(C)Cc1ccco1 (stereo unspecified)	n	n	n	n	n
COc1ccccc1C1CC(c2cccs2)=NN1C(=O)CCC(=O)O (stereo unspecified)	n	n	n	n	n
COc1cccc(CC(=O)OCC(=O)N(C)CC(=O)Nc2ccc(Cl)c(C(F)(F)F)c2)c1	n	n	n	n	n
O=C(NC1CCC(C(=O)O)CC1)OCc1ccccc1 (stereo unspecified)	n	n	n	n	n
O=C1C(N2CCOCC2)=Cc2cccc3cccc1c23	n	n	u	u	n
Cc1ccc(NCc2cccn2-c2nnc(N3CCC(C(=O)NCCC(C)C)CC3)s2)cc1	x	x	21µM	u	x
Cc1cccc(N2CCN(C(=O)c3cc4c(=O)n(C)c5ccccc5c4s3)CC2)c1C	x	x	5.8µM	u	x
Cc1ccc(S(=O)(=O)N2CCCCC2)cc1NC(=O)c1cncc(Br)c1	n	n	u	u	n
Cc1ccc(NC(=O)C2CCCN(C(=O)c3ccc(Cl)cc3)C2)cc1S(=O)(=O)N1CCOCC1 (stereo unspecified)	n	n	16.4µM	20.6µM	n
CC(=O)Nc1ccc(S(=O)(=O)NCCSCc2ccc(Cl)cc2Cl)cc1	u	n	18µM	u	-56
COc1ccccc1C1CN(Cc2cccc(O)c2)Cc2ccccc2O1 (stereo unspecified)	x	x	16µM	n[9.04 µM]	x
COc1cccc(NC(=O)C2(C)CCN2Cc2ccc(OC(C)C)cc2)c1 (stereo unspecified)	n	n	u	u	n
CC1(C)C2CC=C(/C=N/NC(=O)c3ccccc3O)C1C2 (stereo unspecified)	n	n	n	n	n
SMILES	HT1080 IDH1KD tx	HT1080NT lethal	TDP1 cell noCPT	TDP1 cell CPT	IL1B secr inh
O=S(=O)(c1nccs1)N1CCN(c2nc(-c3cccs3)nc3ccccc23)CC1	n	n	11µM	u	x
Cc1nn2c(NCCCN3CCOCC3)c3c(nc2c1-c1ccccc1)CCC3	n	n	u	u	u
CCc1c(C)sc2c1CCN(C(=O)Nc1ccc(F)c(Cl)c1)C2c1ccc(F)cc1 (stereo unspecified)	x	x	16.4µM	u	x
COc1ccccc1CNC(=O)CCc1nc2ccccc2c(=O)[nH]1	n	n	n	n	n
COC(=O)C(C)Oc1ccc(Cl)c(CN2OCC(C)(C)C2=O)c1 (stereo unspecified)	n	n	n	n	n
Cc1cc(C)cc(NC(=O)c2cccc3c2C(=O)N(C2CCCCC2)C3)c1	n	n	n	n	n
O=C(CS(=O)(=O)c1cn(CC(=O)N2CCOCC2)c2ccccc12)Nc1ccccc1F	n	n	n	n	n
O=C(Nc1ccc2c(c1)OCO2)Nc1ccc(F)cc1F	n	n	2.3µM	3.7µM	n
CC(=O)Oc1ccc(Cn2c(C)c(C(=O)NCc3ccc4c(c3)OCCO4)sc2=O)cc1	n	n	16.4µM	u	n
O=C(Cn1cnc2c(nnn2-c2ccc(F)cc2)c1=O)NCc1ccco1	n	n	n	u	n
C/C(=N/Nc1ccccc1[N+](=O)[O-])c1ccc([N+](=O)[O-])cc1	n	n	u	n	n
CCCCCCCNC(=O)c1ccc(N2CCC3(CC2)OCCO3)c([N+](=O)[O-])c1	n	n	u	u	u
Cc1nc2c(C(=O)NCCc3ccc(Cl)cc3)cnn2c(C)c1Cc1ccc(F)cc1	x	x	u	16µM	x
COc1ccc(C(=O)C(=NN)c2ccccc2)cc1	n	n	n	n	n
COc1ccccc1CNc1nc2cc(-c3ccsc3)sc2c(=O)n1C	u	n	u	u	n
Cc1cccc(N2CCN(c3nc4ccccc4c4nnc(C)n34)CC2)c1C	x	x	12µM	13µM	x
CCOC(=O)c1ccc(NC(=S)Nc2cccc(C)n2)cc1	n	n	u	u	n
CC(C)c1ccc(NC(=O)C2CCN(S(=O)(=O)c3ccc4c(c3)NC(=O)CO4)CC2)cc1	n	n	23µM	u	n
CCn1nnnc1SCC(=O)Nc1cc(OC)cc(OC)c1	n	n	u	16µM	n
Cc1ccc(CNC(=O)CCc2nnc3ccc(N4CCC5(CC4)OCCO5)nn23)cc1	n	n	n	n	n
Fc1ccccc1C1CC(c2ccco2)=Nc2ccccc2S1 (stereo unspecified)	n	n	13µM	u	n
CC(C(=O)Nc1ccccc1Br)c1ccc([N+](=O)[O-])cc1 (stereo unspecified)	n	n	n	n	n
CC1CCCCC1NC(=O)c1ccco1 (stereo unspecified)	n	n	n	n	n
Cc1ccc(C(=O)NC(=S)N2CCN(c3cc(C)ccc3C)CC2)cc1	n	n	u	u	n
COc1ccc(-c2nc(CSc3nncn4c3cc3occc34)c(C)o2)cc1	x	x	23.1µM	16.4µM	x
Nc1ccc2ncccc2c1N	n	n	u	u	n

Screens deposited in PubChem by National Center for Advancing Translational Sciences (NCATS).
